Among all 2,500 compounds or so, about 360 (14%) were called active.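 Rule for the calls: active = signal-lowering compounds whose fitted half-maximal concentration AC50 is no higher than ten times their top tested concentration; inconclusive = flat curve with 30 to 70% inhibition, or poor fit; inactive = flat within 30%, signal increase, or AC50 above limit.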 These entries were drawn from the full list.
Test: HRP/luminol detection interference without ALR, dose response, artefact control for ALR inhibitor project, biochemical, luminescence, no ALR or DTT, cherry-pick (AID 540356)
Conditions: HRP/H2O2 luminol luminescence counterscreen; series mostly up to 10 µM

**Q.** With C/C(CCc1c[nH]c2ccccc12)=N\O as the molecule, how does the AC50 read?
**A.** Its AC50 is “inactive”.

**Q.** For CCc1ccc(N2C(=O)NC(=O)/C(=C\C=C\c3ccco3)C2=O)cc1, which AC50 is on record?
**A.** Its AC50 is “inactive”.

**Q.** For Cc1ccc(/C=C2\C(=O)NC(=O)N(Cc3ccccc3Cl)C2=O)o1, which AC50 is on record?
**A.** Its AC50 is “inactive”.

**Q.** For Cn1c(O)c(/C=N/Nc2ccccc2)c(=O)n(C)c1=O, which AC50 is on record?
**A.** The AC50 was 1.32 µM (active).

**Q.** With O=C(O)C12C3CCCC1C32c1ccccc1 (stereo not given) as the molecule, how does the AC50 read?
**A.** The AC50 was “inactive”.

**Q.** For CC(=O)Nc1ccccc1OP1(=O)COc2ccccc2OC1, which AC50 is on record?
**A.** Its AC50 is “inactive”.

**Q.** Which AC50 does the source give for CN=C(SCc1ccccc1)c1c(O)n(C)c(=O)n(C)c1=O here?
**A.** Its AC50 is “inactive”.

**Q.** For CNCCc1ccc(O)c(O)c1, which AC50 is on record?
**A.** The AC50 was “inactive”.

**Q.** For NCCc1ccc(O)c(O)c1, which AC50 is on record?
**A.** Its AC50 is 6.13 µM (active).

**Q.** Which AC50 does the source give for C=CCN1C(=O)NC(=O)/C(=C\c2ccc(-c3ccccc3[N+](=O)[O-])o2)C1=O here?
**A.** The AC50 was “inactive”.

**Q.** With Cc1ccc(/C=C2\C(=O)NC(=O)N(CCc3ccc(F)cc3)C2=O)s1 as the molecule, how does the AC50 read?
**A.** The AC50 was “inactive”.

**Q.** For CC1=NN(c2ccccc2)C(=O)C1/C=C1/C(=O)NC(=O)N(c2cc(C)cc(C)c2)C1=O (stereo not given), which AC50 is on record?
**A.** Its AC50 is “inactive”.

**Q.** With CCCN1CCc2cccc3c2[C@H]1Cc1ccc(O)c(O)c1-3 as the molecule, how does the AC50 read?
**A.** Its AC50 is 9.91 µM (active).

**Q.** Which AC50 does the source give for CCNc1ccc(P(=S)(N(C)C)N(C)C)cc1 here?
**A.** The AC50 was “inactive”.

**Q.** With N/C(=N\[N+](=O)[O-])N/N=C/c1ccc(O)cc1 as the molecule, how does the AC50 read?
**A.** Its AC50 is “inactive”.
